# This is part of a sample that, as a whole, favours compounds with a hit. Of some 79,000 tested, about 15% had one in any assay. A number with no mark means an inactive call. The source made the active and inactive calls. Rule as the data show it: active = growth inhibition above about 70%; inactive = the rest.
# Columns and labels:
# [1] = NCI Yeast Anticancer Drug Screen. Data for the rad52 strain (AID 147);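 also: 0% = growth of vehicle-treated control cultures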; conditions: S. cerevisiae rad52 mutant growth inhibition, hits give high values
# Outline: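 Growth of repair-deficient yeast cells was compared between compound-treated and vehicle-treated cultures to give percent inhibition.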
# [2] = NCI Yeast Anticancer Drug Screen. Data for the wt1 strain (AID 149);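 also: 0% = growth of vehicle-treated wt1 cultures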; conditions: S. cerevisiae wt1 strain (SPY 50644) growth inhibition, hits give high values
# Outline: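 wt1 yeast, compound-treated; % growth inhibition vs vehicle control.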
# [3] = NCI Yeast Anticancer Drug Screen. Data for the rad50EPP+ strain (AID 151);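 also: 0% = growth of vehicle-treated control cultures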; conditions: S. cerevisiae rad50 mutant strain, hits give high values
# Outline: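 Measured: growth inhibition of rad50EPP+ yeast. Reference: vehicle-treated controls. Screen uses strains with defined genetic alterations in DNA damage repair or cell cycle control.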
# [4] = NCI Yeast Anticancer Drug Screen. Data for the rad50 strain (AID 155);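 also: 0% = growth of vehicle-only cultures of the same strain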; conditions: S. cerevisiae rad50 strain growth inhibition, hits give high values
# Outline: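 Genetically altered yeast (DNA repair pathway); compound treatment; growth inhibition vs vehicle ctrl.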
# [5] = NCI Yeast Anticancer Drug Screen. Data for the mec2-1 strain (AID 157); conditions: S. cerevisiae mec2-1 strain, hits give high values
# Outline: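 Compounds were applied to mec2-1 yeast cells. Their growth was then compared with that of vehicle-treated cultures to give growth inhibition.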
# [6] = NCI Yeast Anticancer Drug Screen. Data for the rad14 strain (AID 159);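 also: 0% = growth of vehicle-treated control cultures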; conditions: S. cerevisiae rad14 strain growth inhibition, hits give high values
# Outline: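 Test compounds were applied to a repair-deficient yeast strain. Its growth was then compared with that of cultures given vehicle alone, and inhibition was expressed relative to those controls.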
# [7] = NCI Yeast Anticancer Drug Screen. Data for the CLN2oe strain (AID 163);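 also: 0% = growth of vehicle-only control cultures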; conditions: S. cerevisiae CLN2oe strain, hits give high values
# Outline: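 Cells of an engineered yeast line with disturbed cell-cycle regulation are treated with compound. Inhibition of growth is then calculated relative to the vehicle-treated reference.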
# [8] = NCI Yeast Anticancer Drug Screen. Data for the cln2 rad14 strain (AID 165);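 also: 0% = growth equal to vehicle treated cultures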; conditions: S. cerevisiae cln2 rad14 strain, hits give high values
# Outline: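 Strain: cln2 rad14 yeast, altered in cell cycle control and DNA damage repair. Read-out: growth inhibition vs vehicle.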
# [9] = NCI Yeast Anticancer Drug Screen. Data for the bub3 strain (AID 167); conditions: S. cerevisiae bub3 mutant strain, hits give high values
# Outline: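 Yeast carrying a defined mutation is treated with each compound, and growth is compared with that of vehicle-exposed cells to give inhibition.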
# [10] = NCI Yeast Anticancer Drug Screen. Data for the wt2 strain (AID 169);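 also: 0% = growth of vehicle-treated yeast cultures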; conditions: S. cerevisiae wt2 strain growth inhibition, hits give high values
# Outline: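 Growth of compound-treated yeast is measured and expressed as inhibition relative to vehicle-only controls.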
# [11] = NCI Yeast Anticancer Drug Screen. Data for the mlh1 strain (AID 171);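 also: 0% = growth of vehicle-treated control cultures of the same strain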; conditions: S. cerevisiae mlh1 strain growth inhibition, hits give high values
# Outline: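 Test agents were incubated with yeast bearing a defined DNA damage repair or cell cycle control alteration; values are growth inhibition normalised to vehicle-treated cultures.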
# [12] = NCI Yeast Anticancer Drug Screen. Data for the sgs1 strain (AID 173);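 also: 0% = growth of vehicle-only control cultures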; conditions: S. cerevisiae sgs1 mutant, hits give high values
# Outline: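 Strain with an altered DNA repair or cell cycle pathway exposed to compound. Growth then measured. Value = inhibition versus vehicle control.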
# [13] = NCI Yeast Anticancer Drug Screen. Data for the mlh1 rad18 strain (AID 175); conditions: S. cerevisiae mlh1 rad18 strain growth inhibition, hits give high values
# Outline: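 A repair-deficient yeast strain is exposed to test compound, and growth is scored relative to vehicle-treated controls.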
# [14] = NCI Yeast Anticancer Drug Screen. Data for the rad18 strain (AID 177); conditions: S. cerevisiae rad18 mutant growth inhibition, hits give high values
# Outline: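 DNA-repair-defective yeast; compound treatment; growth inhibition scored against vehicle.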
# [15] = at 5.0 µM (retest, dose inferred, filed as 0.5)
# [16] = at 50.0 µM (retest, dose inferred, filed as 5.0)
compound,measurement,setting,value
CS(=O)(=O)O.[Ag],growth inhibition,[1]; at 1.2 µM,72% (active)
same,growth inhibition,[1]; at 3.7 µM,99% (active)
same,growth inhibition,[1]; at 11.0 µM,99% (active)
same,growth inhibition,[1]; at 33.0 µM,99% (active)
same,growth inhibition,[1]; at 100.0 µM,98% (active)
same,growth inhibition,[2]; at 1.2 µM,77% (active)
same,growth inhibition,[2]; at 3.7 µM,99% (active)
same,growth inhibition,[2]; at 11.0 µM,99% (active)
same,growth inhibition,[2]; at 33.0 µM,99% (active)
same,growth inhibition,[2]; at 100.0 µM,98% (active)
same,growth inhibition,[3]; at 1.2 µM,92% (active)
same,growth inhibition,[3]; at 3.7 µM,99% (active)
same,growth inhibition,[3]; at 11.0 µM,100% (active)
same,growth inhibition,[3]; at 33.0 µM,99% (active)
same,growth inhibition,[3]; at 100.0 µM,98% (active)
same,growth inhibition,[4]; at 1.2 µM,71% (active)
same,growth inhibition,[4]; at 3.7 µM,99% (active)
same,growth inhibition,[4]; [15],100% (active)
same,growth inhibition,[4]; at 11.0 µM,99% (active)
same,growth inhibition,[4]; at 33.0 µM,99% (active)
same,growth inhibition,[4]; [16],100% (active)
same,growth inhibition,[4]; at 50.0 µM,91.5% (active)
same,growth inhibition,[4]; at 100.0 µM,98% (active)
same,growth inhibition,[5]; at 1.2 µM,67%
same,growth inhibition,[5]; at 3.7 µM,99% (active)
same,growth inhibition,[5]; [15],100% (active)
same,growth inhibition,[5]; at 11.0 µM,100% (active)
same,growth inhibition,[5]; at 33.0 µM,99% (active)
same,growth inhibition,[5]; [16],98% (active)
same,growth inhibition,[5]; at 50.0 µM,92.5% (active)
same,growth inhibition,[5]; at 100.0 µM,98% (active)
same,growth inhibition,[6]; at 1.2 µM,59%
same,growth inhibition,[6]; at 3.7 µM,99% (active)
same,growth inhibition,[6]; at 11.0 µM,98% (active)
same,growth inhibition,[6]; at 33.0 µM,98% (active)
same,growth inhibition,[6]; at 100.0 µM,97% (active)
same,growth inhibition,[7]; at 1.2 µM,62%
same,growth inhibition,[7]; at 3.7 µM,99% (active)
same,growth inhibition,[7]; at 11.0 µM,98% (active)
same,growth inhibition,[7]; at 33.0 µM,99% (active)
same,growth inhibition,[7]; at 100.0 µM,98% (active)
same,growth inhibition,[8]; [15],55%
same,growth inhibition,[8]; [16],98% (active)
same,growth inhibition,[8]; at 50.0 µM,92.2% (active)
same,growth inhibition,[9]; at 1.2 µM,80% (active)
same,growth inhibition,[9]; at 3.7 µM,98% (active)
same,growth inhibition,[9]; [15],4%
same,growth inhibition,[9]; at 11.0 µM,99% (active)
same,growth inhibition,[9]; at 33.0 µM,96% (active)
same,growth inhibition,[9]; [16],98% (active)
same,growth inhibition,[9]; at 50.0 µM,92% (active)
same,growth inhibition,[9]; at 100.0 µM,97% (active)
same,growth inhibition,[10]; at 1.2 µM,27%
same,growth inhibition,[10]; at 3.7 µM,99% (active)
same,growth inhibition,[10]; at 11.0 µM,98% (active)
same,growth inhibition,[10]; at 33.0 µM,99% (active)
same,growth inhibition,[10]; at 100.0 µM,98% (active)
same,growth inhibition,[11]; at 1.2 µM,89% (active)
same,growth inhibition,[11]; at 3.7 µM,100% (active)
same,growth inhibition,[11]; at 11.0 µM,99% (active)
same,growth inhibition,[11]; at 33.0 µM,99% (active)
same,growth inhibition,[11]; at 100.0 µM,98% (active)
same,growth inhibition,[12]; at 1.2 µM,89% (active)
same,growth inhibition,[12]; at 3.7 µM,100% (active)
same,growth inhibition,[12]; at 11.0 µM,100% (active)
same,growth inhibition,[12]; at 33.0 µM,100% (active)
same,growth inhibition,[12]; at 100.0 µM,98% (active)
same,growth inhibition,[13]; [15],100% (active)
same,growth inhibition,[13]; [16],100% (active)
same,growth inhibition,[13]; at 50.0 µM,43.8%
same,growth inhibition,[14]; at 1.2 µM,76% (active)
same,growth inhibition,[14]; at 3.7 µM,100% (active)
same,growth inhibition,[14]; at 11.0 µM,99% (active)
same,growth inhibition,[14]; at 33.0 µM,99% (active)
same,growth inhibition,[14]; at 100.0 µM,98% (active)
